A short description of assay [1]: qHTS assay to identify small molecule antagonists of the estrogen receptor alpha (ER-alpha) signaling pathway using the BG1 cell line in the presence of 0.1 nM 17-beta-estradiol - cell viability counter screen (AID 1259241). Further: nearly all actives have a fitted effect of over 40% in size. Further: potency means the concentration at half of the fitted maximal effect. The method, boiled down: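 VM7Luc4E2, 4,000 cells/well, phenol red-free medium + 10% charcoal-stripped FBS; 24 hr plating; cpd + 0.1 nM E2 final, 22 hr 37C/5% CO2; CellTiter-Fluor 30 min, fluorescence.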

Assay [2] in a line: qHTS assay to identify small molecule antagonists of the androgen receptor (AR) signaling pathway using the MDA cell line in the presence of 0.5 nM R1881 - cell viability counter screen (AID 1259242). Further: nearly all actives have a fitted effect of over 45% in size. Further: potency means the concentration at half of the fitted maximal effect. The method, boiled down:
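Fluorescence from CellTiter-Fluor, which reports protease activity of live cells, was read 30 min after reagent addition to MDA-kb2 cells that had been incubated 16 hr with compound and 0.5 nM R1881.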

For assay [3], the target named is Estrogen receptor (Homo sapiens) (UniProt P03372). Kind of assay: qHTS assay to identify small molecule antagonists of the estrogen receptor alpha (ER-alpha) signaling pathway using the BG1 cell line in the presence of 0.1 nM 17-beta-estradiol (AID 1259244). Further: nearly all actives have a fitted effect of over 50% in size. Further: potency means the concentration at half of the fitted maximal effect. The gist of the method:
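Quantitative high-throughput screen in VM7Luc4E2 cells: compound plus 0.1 nM E2 (final), 22 h, 37C, 5% CO2; ONE-Glo added, 30 min room temperature, luminescence measured.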

The nature of assay [4]: qHTS assay to identify small molecule phospholipidosis (PLD) inducers (AID 1259344; active means well fitted curve in the direction sought with a large enough effect; an effect the other way counts as inactive or inconclusive). The gist of the method:
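Quantitative HTS in HepG2: compound plus LipidTOX Red dye for 24 h, paraformaldehyde fixation with Hoechst 33342, widefield high-content imaging; amiodarone as positive and DMSO as negative control.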

Assay [5] can be described thus: qHTS assay to identify small molecule HDAC inhibitors (AID 1259364). Further: top concentration of the series differs between compounds; nearly all actives have a fitted effect of over 45% in size. The method, boiled down:
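Endogenous HDAC class I/II activity was measured in wild-type HCT-116 cells by HDAC-Glo luminescence after 2 h compound treatment.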

A short description of assay [6]: qHTS assay to identify small molecule agonists of the sonic hedgehog signaling (Shh) pathway - cell viability counter screen (AID 1259366). Further: nearly all actives have a fitted effect of over 50% in size. Further: potency means the concentration at half of the fitted maximal effect. The method, boiled down: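 Cytotoxicity counter screen run in the same wells as the Shh reporter assay. NIH/3T3 cells carrying a Gli1 response element–driven luciferase were treated with DMSO-dissolved compounds for 24hr, and live-cell protease activity was measured with CellTiter-Fluor.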

A short description of assay [7]: qHTS assay to identify small molecule antagonists of the sonic hedgehog signaling (Shh) pathway - cell viability counter screen (AID 1259367). Further: nearly all actives have a fitted effect of over 55% in size. Further: potency means the concentration at half of the fitted maximal effect. The gist of the method: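 Seed 3T3 Gli1-Luc cells at 2,000 per well; incubate 4 hr; add compound in DMSO, then conditioned medium; incubate at 37C with 5% CO2; add CellTiter-Fluor after 23 hr; read fluorescence 1 hr later.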

Assay [8] in a line: qHTS assay to identify small molecule agonists of the sonic hedgehog signaling (Shh) pathway (AID 1259368; calls by dose curve;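 further: NIH/3T3-derived 3T3Gli1-Luc cells carrying a stable Gli1-driven firefly luciferase reporter; series mostly up to about 92 µM; nearly all actives have a fitted effect of over 15% in size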). The gist of the method:
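Luminescent signal was taken as a measure of Gli1-controlled luciferase expression in stably transfected NIH/3T3-derived cells that had been treated for 24 hr with compounds delivered in DMSO.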

Assay [9] can be described thus: qHTS assay to identify small molecule antagonists of the sonic hedgehog signaling (Shh) pathway (AID 1259369; calls by dose curve; further: nearly all actives have a fitted effect of over 45% in size; further: potency means the concentration at half of the fitted maximal effect). The gist of the method:
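Screening used 3T3Gli1-Luc cells at 2,000 per well, compounds delivered in DMSO, and conditioned medium as agonist stimulus; plates incubated 24hr at 37 C and 5% CO2 before a 30min luciferase step.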

Assay [10] can be described thus: qHTS assay to identify small molecule agonists of the androgen receptor (AR) signaling pathway in the presence of an antagonist - cell viability counter screen (AID 1259379). Further: nearly all actives have a fitted effect of over 25% in size. Further: potency means the concentration at half of the fitted maximal effect. The gist of the method:
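In MDA-kb2 cells (human breast carcinoma, MMTV-luciferase), compounds at 15 concentrations plus 3.0uM nilutamide; 16 hr, 37C, 0% CO2; CellTiter-Fluor fluorescence read for viability.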

Assay [11] is described as follows: qHTS assay to identify small molecule agonists of the estrogen receptor beta (ER-beta) signaling pathway - cell viability counter screen (AID 1259380). Further: nearly all actives have a fitted effect of over 30% in size. Further: potency means the concentration at half of the fitted maximal effect. The method, boiled down: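 Viability of ER-beta-UAS-bla HEK293T cells was determined by CellTiter-Glo luminescence following 16 hr treatment with test compounds at 37C.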
A short description of assay [12]: qHTS assay to identify small molecule antagonists of the estrogen receptor beta (ER-beta) signaling pathway - cell viability counter screen (AID 1259382). Further: nearly all actives have a fitted effect of over 55% in size. Further: potency means the concentration at half of the fitted maximal effect. The gist of the method: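 Tox21 10K library tested in qHTS format on ER-beta-bla HEK293T cells stimulated with 1nM E2; 16 hr treatment at 37C. Same-well CellTiter-Glo luminescence served as the cell viability measure.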

Assay [13] addresses Estrogen receptor (Homo sapiens) (UniProt P03372). Kind of assay: qHTS assay to identify small molecule agonists of the estrogen receptor alpha (ER-alpha) signaling pathway in the presence of an antagonist (AID 1259383; calls by dose curve; further: top concentration of the series differs between compounds; nearly all actives have a fitted effect of over 15% in size). The gist of the method:
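In VM7Luc4E2 cells, 4,000 per well, compounds at 15 concentrations were co-incubated 22hr at 37C with 10.0nM final ICI-182,780. Luminescence from the stably transfected 4×ERE-luciferase reporter was recorded 30min after ONE-Glo addition.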

Assay [14] is described as follows: qHTS assay to identify small molecule agonists or antagonists of the thyroid stimulating hormone receptor (TSHR) signaling pathway - wild type cell line counter screen (AID 1259384; calls by dose curve). The gist of the method:
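Wild-type Hek293 cells, 800/well, 18 h at 37C, then compound with Ro20-1724 for 30 min RT. cAMP by HTRF (cAMP-d2/anti-cAMP cryptate), 1 h RT, fluorescence read. 15 concentrations, triplicates.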

In assay [15] the target is Thyrotropin receptor (Homo sapiens) (UniProt P16473). Kind of assay: qHTS assay to identify small molecule antagonists of the thyroid stimulating hormone receptor (TSHR) signaling pathway (AID 1259385; calls by dose curve; further: nearly all actives have a fitted effect of over 20% in size). The gist of the method:
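TSHR-HEK293 cells (800/well) plated 18 h, then compounds with Ro20-1724 and TSH at 1.5 ng/mL final, 30 min at room temperature. cAMP quantified by HTRF (cAMP-d2/anti-cAMP-cryptate, 1 h); 15 concentrations in triplicate.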

A short description of assay [16]: qHTS assay to identify small molecule HDAC inhibitors - cell viability counter screen (AID 1259365). Further: series mostly up to about 92 µM; nearly all actives have a fitted effect of over 50% in size. The method, boiled down: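 Luminescence from CellTiter-Glo, developed 30min at room temperature, reports viability of wild-type HCT-116 cells treated 2hr with compounds at 37 C and 5% CO2 after overnight plating.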
Assay [17] addresses Estrogen receptor beta (Homo sapiens) (UniProt Q92731). Kind of assay: qHTS assay to identify small molecule agonists of the estrogen receptor beta (ER-beta) signaling pathway (AID 1259377; active means well fitted activation curve with a large enough effect in the signal ratio in the repeat runs, not every such curve was filed as active; the % refers to the signal ratio). The gist of the method: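 HEK293T ER-beta-UAS-bla; 2% charcoal-stripped FBS; cells pre-incubated 6 hr, compound 16 hr, 37C/5% CO2; LiveBLAzer B/G FRET substrate 2 h RT; fluorescence intensity read.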

Assay [18] shares this target. Kind of assay: qHTS assay to identify small molecule antagonists of the estrogen receptor beta (ER-beta) signaling pathway (AID 1259378; active means well fitted inhibition curve with a large enough effect in the signal ratio in the repeat runs, not every such curve was filed as active; the % refers to the signal ratio; further: potency means the concentration at half of the fitted maximal effect). The method, boiled down: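 ER-beta-UAS-bla HEK293T cells in 2% charcoal-stripped FBS medium treated with compound plus 1nM final 17-beta-estradiol for 16 hr at 37C. Beta-lactamase reporter read by FRET substrate fluorescence after 2 hours at room temperature.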

Assay [19] deals with Androgen receptor (Homo sapiens) (UniProt P10275). Kind of assay: qHTS assay to identify small molecule antagonists of the androgen receptor (AR) signaling pathway using the MDA cell line in the presence of 0.5 nM R1881 (AID 1259243). Further: potency means the concentration at half of the fitted maximal effect; nearly all actives have a fitted effect of over 50% in size. The gist of the method:
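Inhibition of R1881 (0.5 nM final) induced reporter signal was measured in human MDA-kb2 cells; note the MMTV promoter also responds to GR. Exposure lasted 16 hr at 37C.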

For assay [20] the target is unchanged. Kind of assay: qHTS assay to identify small molecule agonists of the androgen receptor (AR) signaling pathway in the presence of an antagonist (AID 1259381; calls by dose curve; further: nearly all actives have a fitted effect of over 15% in size). The gist of the method:
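Here, 15-concentration compound series were pin-transferred onto MDA-kb2 MMTV-luciferase cells already dosed with nilutamide (3.0uM final). After 16hr at 37C, ONE-Glo was added and luminescence read 30min later at room temperature.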

SMILES strings stand for the structures. Inconclusive results are not listed. Active and inactive are the calls of the source. Unless noted, the call rests on the fitted dose curve; in most records, active means well fitted curve in the direction sought with a large enough effect in the repeat runs; inconclusive means weak or mixed curves; inactive means no such curve, though single readings can be large; an effect the other way counts as inactive or inconclusive.

Sequence of Androgen receptor (Homo sapiens) (P10275 whole entry, looked up): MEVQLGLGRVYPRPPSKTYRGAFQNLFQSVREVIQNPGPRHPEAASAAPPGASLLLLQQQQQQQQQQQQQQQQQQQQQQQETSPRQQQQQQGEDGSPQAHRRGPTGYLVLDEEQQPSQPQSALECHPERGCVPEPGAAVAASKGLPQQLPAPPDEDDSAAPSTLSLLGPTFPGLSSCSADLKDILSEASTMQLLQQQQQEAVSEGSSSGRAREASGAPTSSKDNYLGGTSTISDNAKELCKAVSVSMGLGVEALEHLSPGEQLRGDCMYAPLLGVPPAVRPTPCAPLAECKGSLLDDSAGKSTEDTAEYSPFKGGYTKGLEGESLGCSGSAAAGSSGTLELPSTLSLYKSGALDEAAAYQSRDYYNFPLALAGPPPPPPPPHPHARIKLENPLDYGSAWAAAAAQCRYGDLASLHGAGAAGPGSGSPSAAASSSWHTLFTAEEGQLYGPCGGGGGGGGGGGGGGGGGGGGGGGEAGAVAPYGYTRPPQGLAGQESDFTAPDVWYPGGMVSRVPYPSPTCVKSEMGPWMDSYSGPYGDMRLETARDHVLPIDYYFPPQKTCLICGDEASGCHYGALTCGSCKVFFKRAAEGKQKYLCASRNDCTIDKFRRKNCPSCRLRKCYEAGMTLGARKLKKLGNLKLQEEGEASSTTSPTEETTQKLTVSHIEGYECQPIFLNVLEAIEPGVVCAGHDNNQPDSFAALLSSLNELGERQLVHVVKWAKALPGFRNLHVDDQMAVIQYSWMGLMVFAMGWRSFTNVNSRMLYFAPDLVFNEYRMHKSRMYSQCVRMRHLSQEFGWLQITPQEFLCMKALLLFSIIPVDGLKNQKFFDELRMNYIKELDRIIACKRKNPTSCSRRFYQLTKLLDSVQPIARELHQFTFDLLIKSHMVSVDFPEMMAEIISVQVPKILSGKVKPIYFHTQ
Sequence of Estrogen receptor beta (Homo sapiens) (Q92731 whole entry, looked up): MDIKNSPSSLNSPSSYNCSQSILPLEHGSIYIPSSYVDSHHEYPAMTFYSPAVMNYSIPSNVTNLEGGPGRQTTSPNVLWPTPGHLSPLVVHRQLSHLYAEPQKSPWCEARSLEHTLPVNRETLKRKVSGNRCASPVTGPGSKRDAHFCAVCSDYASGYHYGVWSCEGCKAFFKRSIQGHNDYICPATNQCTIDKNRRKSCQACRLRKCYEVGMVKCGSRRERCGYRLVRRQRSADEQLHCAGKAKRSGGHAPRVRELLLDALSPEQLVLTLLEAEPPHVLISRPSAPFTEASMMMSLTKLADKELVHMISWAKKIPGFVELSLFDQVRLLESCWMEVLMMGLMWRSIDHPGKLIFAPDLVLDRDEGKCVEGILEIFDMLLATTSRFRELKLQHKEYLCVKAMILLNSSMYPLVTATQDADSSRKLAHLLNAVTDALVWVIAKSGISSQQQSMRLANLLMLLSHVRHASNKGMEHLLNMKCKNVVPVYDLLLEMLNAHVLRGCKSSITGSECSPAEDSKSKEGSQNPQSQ
Sequence of Thyrotropin receptor (Homo sapiens) (P16473 whole entry, looked up): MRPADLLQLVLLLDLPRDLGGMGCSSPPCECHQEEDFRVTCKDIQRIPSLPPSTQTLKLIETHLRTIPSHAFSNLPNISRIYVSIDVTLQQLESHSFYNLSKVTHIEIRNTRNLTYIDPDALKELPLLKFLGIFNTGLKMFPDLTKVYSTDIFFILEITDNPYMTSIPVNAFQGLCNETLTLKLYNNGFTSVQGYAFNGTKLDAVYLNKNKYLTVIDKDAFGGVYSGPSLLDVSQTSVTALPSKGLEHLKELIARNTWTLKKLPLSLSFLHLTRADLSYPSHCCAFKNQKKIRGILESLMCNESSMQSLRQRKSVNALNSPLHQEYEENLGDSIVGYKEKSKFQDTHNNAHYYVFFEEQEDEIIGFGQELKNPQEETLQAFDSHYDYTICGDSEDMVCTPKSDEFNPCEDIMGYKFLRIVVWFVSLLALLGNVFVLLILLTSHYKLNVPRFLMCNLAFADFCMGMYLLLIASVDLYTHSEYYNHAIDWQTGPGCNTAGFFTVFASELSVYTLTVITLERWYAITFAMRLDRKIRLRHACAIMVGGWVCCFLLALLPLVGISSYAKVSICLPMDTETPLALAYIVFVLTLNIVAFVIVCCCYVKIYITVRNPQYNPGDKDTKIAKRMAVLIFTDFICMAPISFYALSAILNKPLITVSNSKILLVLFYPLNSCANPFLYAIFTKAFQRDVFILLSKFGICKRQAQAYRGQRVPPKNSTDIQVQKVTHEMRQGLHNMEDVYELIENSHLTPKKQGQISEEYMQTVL
Sequence of Estrogen receptor (Homo sapiens) (P03372 whole entry, looked up): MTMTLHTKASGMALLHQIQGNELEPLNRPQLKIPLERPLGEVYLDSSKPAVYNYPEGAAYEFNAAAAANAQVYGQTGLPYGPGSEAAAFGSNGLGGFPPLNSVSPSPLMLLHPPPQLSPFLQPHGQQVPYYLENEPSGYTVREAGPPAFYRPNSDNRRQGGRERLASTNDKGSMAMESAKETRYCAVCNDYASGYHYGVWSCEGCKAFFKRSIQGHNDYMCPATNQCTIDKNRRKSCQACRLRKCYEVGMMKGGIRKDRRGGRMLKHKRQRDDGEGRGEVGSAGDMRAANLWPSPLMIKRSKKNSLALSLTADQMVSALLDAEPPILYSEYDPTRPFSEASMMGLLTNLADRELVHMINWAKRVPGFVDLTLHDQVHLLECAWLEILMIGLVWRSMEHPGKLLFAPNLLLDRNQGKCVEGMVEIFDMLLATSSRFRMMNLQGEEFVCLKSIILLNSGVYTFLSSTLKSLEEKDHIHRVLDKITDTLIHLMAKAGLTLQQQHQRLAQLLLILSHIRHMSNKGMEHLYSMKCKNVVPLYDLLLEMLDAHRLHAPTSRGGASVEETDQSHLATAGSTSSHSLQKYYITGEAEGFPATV

Regarding `OC1(c2ccc(Cl)c(C(F)(F)F)c2)CCN(CCCC(c2ccc(F)cc2)c2ccc(F)cc2)CC1`, the Potency in assay [1] is 33.5 µM (active); in assay [2], 13.3 µM (active); in assay [3], 26.6 µM (active); in assay [6], 13.3 µM (active); in assay [7] it was 18.8 µM (active); in [9], 13.3 µM (active). Besides, the results for the Potency in assay [10], in assay [11] and in [12] were 18.8 µM (active), 10.6 µM (active) and 10.6 µM (active), respectively. The Potency entry in assay [4], in assay [5], in [8], in [13] and in assay [15] was “inactive” each time. Also, the call in assay [14] was inactive.
As to `COc1c(C)c2c(c(O)c1C/C=C(\C)CCC(=O)O)C(=O)OC2`, the Potency result in assay [1], in [2], in assay [3], in [4], in assay [5] and in [16] was “inactive” each time. The Potency result in assay [6], in assay [7], in assay [8], in [9], in assay [17] and in assay [10] was “inactive” in each case. In assay [13], the Potency entry was “inactive”. For the same compound, the Potency in assay [11] is 0.133 µM (active).
As for `CSc1cnc(C)cn1`, the Potency result in [1], in assay [2], in assay [3], in [5], in assay [16] and in assay [6] was “inactive” each time. Moreover, the Potency result in assay [7], in assay [8], in [9], in assay [17], in assay [18] and in assay [10] was “inactive” throughout. Moreover, the Potency entry in assay [11], in [12], in [13] and in assay [15] was “inactive” each time. Besides, the outcome in assay [14] was inactive.
In the case of `C[C@]12CCC(=O)C=C1CC[C@@H]1[C@@H]2[C@@H](O)C[C@@]2(C)[C@H]1CC[C@]2(O)C(=O)COC(=O)CCC(=O)O`, the Potency result in [1], in assay [2], in [3], in [5], in assay [16] and in assay [6] was “inactive” each time. Also, the Potency entry in assay [7], in assay [8], in [9], in [17], in [18] and in assay [10] was “inactive” throughout. Moreover, the Potency entry in [11], in assay [12], in assay [13] and in assay [15] was “inactive” each time. For the same compound, in assay [14], the result was inactive.
For the compound `Oc1ccc2c(c1)-c1ccccc1C2`, the Potency entry in assay [1], in assay [2], in assay [5], in assay [16], in assay [7] and in assay [8] was “inactive” in each case. Further, the Potency result in assay [10], in [11], in assay [20], in [12] and in assay [15] was “inactive” throughout. In addition, the Potency in [19] was 7.7 µM (active); in assay [9], 13.7 µM (active). Besides, in assay [14], the compound was called inactive.
Take `Oc1cccc(-c2c3nc(c(-c4cccc(O)c4)c4ccc([nH]4)c(-c4cccc(O)c4)c4nc(c(-c5cccc(O)c5)c5ccc2[nH]5)CC4)C=C3)c1`: the Potency in assay [1] is 3.35 µM (active); in assay [2], 7.5 µM (active); in assay [19], 29.8 µM (active); in [6], 13.3 µM (active); in assay [7], 13.3 µM (active); in assay [9] it was 16.8 µM (active). Further, the Potency in assay [18] was 26.6 µM (active); in [10] it was 8.41 µM (active); in assay [11] it was 8.41 µM (active); in [12], 21.1 µM (active). Further, the Potency result in assay [4], in [8], in assay [20] and in assay [13] was “inactive” each time. Further, the compound was called inactive in [14].
